Assay [1] has as its target Cellular tumor antigen p53 (Homo sapiens) (UniProt P04637). As to the kind of experiment: Primary qHTS for small molecule compounds that upregulate eGFP-tagged delta133p53alpha (in N-terminal) cells. (AID 2060322). Further: nearly all actives have a fitted effect of over 75% in size. Further: potency means the concentration at half of the fitted maximal effect.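 On activation: 0% = DMSO vehicle and 100% = reference activator.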 Conditions: NCI-H358 eGFP-delta133p53alpha fluorescence, 24 h; activation: stronger effect = higher value. Put shortly: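 NCI-H358 cells pre-induced 24 h with 10 ng/ml doxycycline to express N-terminal eGFP-delta133p53alpha, then dosed 24 h at 37C without doxycycline; fixed, Hoechst-stained, GFP intensity by laser scanning cytometry, normalized to DMSO (0%) and 57.5 uM 5-azacytidine (100%).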
A general note: In qHTS, concentration-response curves come from the screen itself.

Assay [2] deals with Aldehyde dehydrogenase, mitochondrial (Homo sapiens) (UniProt P05091). As to the kind of experiment: qHTS for Inhibitors of the Aldehyde Dehydrogenase Family (ALDH2) Primary screen (AID 2061308).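 Further: plate controls were vehicle for no effect and reference inhibitor for full effect; nearly all actives have a fitted effect of over 55% in size.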 The settings on record: ALDH2 enzyme inhibition qHTS, 1536-well; series mostly up to 56 µM.
Assay [3] has as its target Retinaldehyde dehydrogenase 3 (Homo sapiens) (UniProt P47895). As to the kind of experiment: qHTS for Inhibitors of the Aldehyde Dehydrogenase Family (ALDH1A3) Validation screen (AID 2061312). Further: on the % scale 0 is the no-effect control and ±100 the full control effect; nearly all actives have a fitted effect of over 45% in size. Conditions: ALDH1A3 enzyme inhibition qHTS validation, fluorescence; series mostly up to 84.7 µM.
For assay [4] the target is unchanged. As to the kind of experiment: qHTS for Inhibitors of the Aldehyde Dehydrogenase Family (ALDH1A3) Primary screen (AID 2061315).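 Further: plate controls were DMSO vehicle for no effect and reference inhibitor for full effect.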 The settings on record: ALDH inhibition qHTS; series mostly up to 56 µM.

Molecules are shown by their SMILES. Where “and” joins values, the source holds several entries; their conditions need not be identical. Equal values may be shown once. Records with an inconclusive call do not appear. A number with no mark means an inactive call. Calls of active or inactive are those of the source. The call rests on the fitted dose curve; in most records, active means well fitted curve in the direction sought with a large enough effect; inconclusive means small, poorly fitted or top-dose-only effect, or another doubt; inactive means no such curve, though single readings can be large; an effect the other way counts as inactive or inconclusive.

Cellular tumor antigen p53 (Homo sapiens), sequence (P04637 whole entry, looked up): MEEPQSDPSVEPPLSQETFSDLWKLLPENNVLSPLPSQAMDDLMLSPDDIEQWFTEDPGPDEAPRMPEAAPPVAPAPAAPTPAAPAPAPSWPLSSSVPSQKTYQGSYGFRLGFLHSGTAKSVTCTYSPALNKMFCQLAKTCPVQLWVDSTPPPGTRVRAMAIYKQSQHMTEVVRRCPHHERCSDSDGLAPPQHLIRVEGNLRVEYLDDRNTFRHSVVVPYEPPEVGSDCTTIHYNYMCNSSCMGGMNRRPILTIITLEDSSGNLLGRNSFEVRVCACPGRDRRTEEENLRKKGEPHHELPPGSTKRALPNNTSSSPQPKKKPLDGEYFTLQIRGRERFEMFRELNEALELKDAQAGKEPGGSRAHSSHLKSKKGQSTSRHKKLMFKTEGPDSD

Turning to `COc1ccc([C@@H]2N[C@H](C(=O)O)Cc3c2[nH]c2ccccc32)cc1CN1CCN(c2ccccc2F)CC1`, the activation in assay [1] was 26.7%. Also, the Potency result in assay [2], in assay [3] and in assay [4] was “inactive” throughout.
On to `CC(C)C(=O)c1cn(CC(=O)COc2ccc(Oc3ccccc3)cc2)c2ccc(C(=O)O)cc12`, for which, in assay [1], the activation is 6.68%. Further, the Potency result in assay [2], in assay [3] and in assay [4] was “inactive” in each case.
Take `CCOc1ccc(-n2c([C@@H](C)N(Cc3cccnc3)C(=O)Cc3ccc(OC(F)(F)F)cc3)nc3ncccc3c2=O)cc1`: the Potency in assay [1] was 19 µM (active). Also, the Potency entry in assay [2], in assay [3] and in assay [4] was “inactive” each time.
With `Cc1cc(C(=O)Cn2cc(C#N)ccc2=O)c(C)n1Cc1ccccc1`, the activation in assay [1] is 6.21%. Further, the Potency entry in assay [2], in assay [3] and in assay [4] was “inactive” each time.
For the molecule `O=c1cc(N2CCOCC2)nc2c3ccccc3ccn12`, the activation in assay [1] is 6.21%. Also, the Potency result in assay [2], in assay [3] and in assay [4] was “inactive” each time.
With `Cc1c(NC(=O)N2CCOCC2)ccc2c1c1ccccc1n2C(C)C`, the activation in assay [1] is -19.1%. Besides, the Potency entry in assay [2], in assay [3] and in assay [4] was “inactive” in each case.
Consider `COc1cnc(-n2cnc(C)n2)c2[nH]cc(C(=O)C(=O)N3CCN(C(=O)c4ccccc4)CC3)c12`, for which the activation in assay [1] was 3.34%. Moreover, the Potency entry in assay [2], in assay [3] and in assay [4] was “inactive” in each case.
For `C/C(=C\C(=O)OCCCCCCCCC(=O)O)C[C@@H]1OC[C@H](C[C@@H]2O[C@H]2[C@@H](C)[C@H](C)O)[C@@H](O)[C@H]1O`, the activation in assay [1] is -7.64%. In addition, the Potency result in assay [2], in assay [3] and in assay [4] was “inactive” in each case.
With `Cc1ccc(NC(=O)C(=O)NC2CC(C)(C)NC(C)(C)C2)cc1`, the activation in assay [1] was -13.4%. In addition, the Potency result in assay [2], in assay [3] and in assay [4] was “inactive” throughout.
On to `CNC(C)C(=O)NC(C(=O)N1CCCC1C(=O)Nc1snnc1-c1ccccc1)C1CCCCC1` (centres undefined), for which the activation in assay [1] was 11%. Besides, the Potency result in assay [2], in assay [3] and in assay [4] was “inactive” throughout.
As for `c1ccc(-c2ncc(CN3CCN(c4ncccn4)CC3)[nH]2)cc1`, the activation in assay [1] is -2.39%. Further, the Potency result in assay [2], in assay [3] and in assay [4] was “inactive” in each case.
With `CCNC(=O)N1CCCN(c2ccc(C(=O)NCCc3ccc(Cl)cc3Cl)cc2NC(=O)c2cccc(Cl)c2)CC1`, the activation in assay [1] is 1.91%. Further, the Potency result in assay [2], in assay [3] and in assay [4] was “inactive” in each case.
On to `CCCCc1ccc(C(=O)Nc2cc(-c3ccc(Cl)cc3)nn2-c2ccc(Cl)cc2)cc1`, for which the activation in assay [1] was 6.68%. In addition, the Potency entry in assay [2], in assay [3] and in assay [4] was “inactive” in each case.
Regarding `N[C@@H](CC(=O)N1CCn2c(nnc2C(F)(F)F)C1)Cc1[nH]nc2c(F)c(F)ccc12`, the activation in assay [1] is -3.82%. The Potency entry in assay [2], in assay [3] and in assay [4] was “inactive” throughout.
In the case of `O=C(c1cn(Cc2cncn2Cc2ccc(Br)cc2)cc1-c1cccc2ccccc12)N1CCOCC1`, the Potency in assay [1] is 26.9 µM (active). Besides, the Potency result in assay [2], in assay [3] and in assay [4] was “inactive” each time.
Regarding `CC[C@@H](c1ccc(F)c(F)c1)n1c(C(=O)OC)c(-c2ccno2)[nH]c1=S`, in assay [1], the activation is -6.68%. The Potency result in assay [2], in assay [3] and in assay [4] was “inactive” throughout.
As for `COc1ccc(C(=O)n2c(C)c(Cc3cccc(O[C@@H](C)C(=O)O)c3)c3cc(OC(F)(F)F)ccc32)cc1`, in assay [1], the activation was -3.82%. The Potency result in assay [2], in assay [3] and in assay [4] was “inactive” each time.
Regarding `COc1ccc([C@H](Cc2ccncc2)c2ccccc2)cc1OC1CCCC1`, the activation in assay [1] was -2.86%. In addition, the Potency result in assay [2], in assay [3] and in assay [4] was “inactive” in each case.
As to `Cc1nc2n(c(=O)c1CCN1CCC(c3noc4cc(F)ccc34)CC1)CCC[C@H]2O`, the activation in assay [1] is 9.21% and -6.21%. The Potency result in assay [2], in assay [3] and in assay [4] was “inactive” each time.
On to `CC1(C)CCC(C)(C)c2cc(C3(c4ccc(C(=O)O)cc4)OCCO3)ccc21`, for which the activation in assay [1] is 2.39%. The Potency entry in assay [2], in assay [3] and in assay [4] was “inactive” each time.
With `O=C(Nc1ccn(Cc2ccc(O)cc2C(F)(F)F)n1)c1c(F)cccc1F`, the activation in assay [1] was -13.4%. Further, the Potency result in assay [2], in assay [3] and in assay [4] was “inactive” each time.
As for `COc1cc(CCc2cc(NC(=O)c3ccc(N4CC(C)NC(C)C4)cc3)n[nH]2)cc(OC)c1` (centres undefined), the activation in assay [1] was 3.34%. Moreover, the Potency result in assay [2], in assay [3] and in assay [4] was “inactive” in each case.
As for `COc1ccc(C2(CNC(=O)c3ccc(NC(=O)c4ccco4)cc3)CCOCC2)cc1`, the activation in assay [1] was 5.25%. In addition, the Potency result in assay [2], in assay [3] and in assay [4] was “inactive” in each case.
For the molecule `CCN(CC)Cc1ccc(C(=O)N(CCc2ccccc2OC)[C@@H]2CCNC2)cc1`, in assay [1], the activation is 3.34%. Further, the Potency result in assay [2], in assay [3] and in assay [4] was “inactive” each time.
With `Cc1c(C(=O)Nc2ccc(N3CC(C)OC(C)C3)nc2)cccc1-c1ccc(OC(F)(F)F)cc1` (centres undefined), the activation in assay [1] was 20%. The Potency entry in assay [2], in assay [3] and in assay [4] was “inactive” throughout.
Regarding `COc1ccc(N2CCN(C(=O)c3cc4c(s3)-c3ccccc3S(=O)(=O)C4)CC2)cc1`, in assay [1], the activation was -13.8%. Also, the Potency entry in assay [2], in assay [3] and in assay [4] was “inactive” in each case.

For the origin of these results see PubChem BioAssay (NCATS).
